Hit rate of the full screen: of about 390,000 compounds, about 150 (0.038%) were called active. Roughly 3% stayed inconclusive and do not appear here. This is one part of a sample in which actives are shown more often than they occur. Calls follow the shape of the dose curve; as a rule, active = well fitted inhibition curve with a large enough effect; inconclusive = small, poorly fitted or top-dose-only effect; inactive = no such curve, though single readings can be large or run the other way.
Each compound was assayed against Regulator of G-protein signaling 4 (Homo sapiens) (UniProt P49798) (assay: Inhibitors of Regulator of G Protein Signaling (RGS) 4: qHTS). Details: Transcreener GDP fluorescence polarization, RGS4-accelerated GTP hydrolysis; series mostly up to 114 µM.
Regulator of G-protein signaling 4 (Homo sapiens), sequence (P49798 whole entry, looked up, the tested form may be a part): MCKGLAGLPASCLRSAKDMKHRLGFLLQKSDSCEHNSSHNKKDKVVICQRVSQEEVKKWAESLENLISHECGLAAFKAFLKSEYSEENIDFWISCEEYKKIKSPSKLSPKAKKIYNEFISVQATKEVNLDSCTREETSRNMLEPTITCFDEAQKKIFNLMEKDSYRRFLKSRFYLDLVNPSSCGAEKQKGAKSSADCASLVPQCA
Source text: G-protein-coupled receptors (GPCRs) are well-established targets for drug discovery and development. Members of the "regulator of G-protein signaling" (RGS)-protein superfamily have recently emerged as critical modulators of specific GPCR signaling pathways. […] Combining specific RGS domain inhibitors with existing GPCR agonists should potentiate cellular responses and could also increase the specificity of action of existing therapeutics. Small molecule modulators of RGS domain activity should also have clinical utility in inhibiting or potentiating the actions of endogenous GPCR agonists. In particular, the diversity of RGS proteins with highly localized and dynamically regulated distributions in the human brain makes this family of proteins attractive targets for pharmacotherapy of central nervous system (CNS) disorders such as Parkinson's disease, schizophrenia, and anxiety.
This assay was used to screen the NIH Molecular Libraries Small Molecule Repository (MLSMR) in order to identify a small molecule that inhibits RGS4.
NIH Chemical Genomics Center [NCGC]
NIH Molecular Libraries Probe Centers Network [MLPCN]
Assay Submitter (PI): David Siderovski, University of North Carolina Chapel Hill (School of Medicine)
Two microliters of 500nM (2x working concentration) is dispensed into black medium-binding solid-bottom Kalypsys plates. Then with the Kalypsys pintool 23nl of control and compounds are transferred; the control compound is […] CCG-4986 (working concentration). After a 10 minute incubation at room temperature 2ul of antibody is added with the Kalypsys dispenser; (-)RGS4/Transcreener GDP solution in columns 3 and 4 which consisted of 10nM (2x working concentration) Alexa633, 20uM GTP, and 20 ug/ml GDP antibody and (+)RGS4/Transcreener GDP solution in columns 1,2, and 5 to 48 which consists of 900nM RGS4 (2x working concentration), 10nM Alexa633, 20 ug/ml GDP antibody. The plate is centrifuged at 1000 RPM for 15 seconds to remove any possible bubbles and then incubated for 5 minutes at ambient room temperature. An initial fluorescent polarization read (620 nm/688 nm) is performed on the Envision before the plate is incubated for 90 minutes at 30 deg C at a relative humidity of 80%. The plate is once more centrifuged at 1000 RPM for 15 seconds and another Envision fluorescent polarization (620 nm/688 nm) read is carried out.
Also: nearly all actives have a fitted effect of over 75% in size.
Potency is read from the fitted curve at half-maximal effect.

Potency, inactive:
Cc1c(C(=O)NCc2ccccc2Br)oc2ccc3c(c12)C(=O)CC(C)(C)O3
Cc1ccc(C)n1-c1nnc(N2CCC(C(=O)NCc3ccccc3Cl)CC2)s1
Cc1ccccc1CSCCNC(=O)C1CCN(S(=O)(=O)Cc2ccccc2)CC1
Cc1ccc(NC(=O)c2cccc(N(C)C)c2)cc1NC(=O)c1ccc(O)cc1
CCN(CC)/[N+]([O-])=N/Oc1cc(O/[N+]([O-])=N/N2CCCC2CO)c([N+](=O)[O-])cc1[N+](=O)[O-] (configuration not stated)
COc1ccc(-c2noc(CSc3nnc(-c4ccccc4)n3-c3ccc(F)cc3)n2)c(OC)c1
COc1ccc(OC)c(NC(=O)CSC2=Nc3ccccc3C3=NC(CC(=O)NCc4ccc(F)cc4)C(=O)N23)c1 (configuration not stated)
COc1ccc(CCCOC(Cn2ccnc2)c2ccc(OC)cc2)cc1 (configuration not stated)
Cc1ccc(C)c(S(=O)(=O)n2nc(C)c(S(=O)(=O)N3CCC(C)CC3)c2C)c1
Cc1ccc(Nc2ccc3cc(S(=O)(=O)N4CCCCC4)ccc3n2)cc1F
CCn1cc(C(=O)NCCc2ccccc2)c(=O)c2cc(S(=O)(=O)N3CCCCCC3)ccc21
CCn1c2ccccc2c2cc(NC(=O)COc3ccc(C)cc3C)ccc21
Nc1ccc2c3c(cccc13)C(=O)NC2=O
CCc1ccc(CN(Cc2ccco2)C(=O)c2ccccc2Cl)cc1
Cc1ccccc1CNC(=O)c1cccc(NC(=O)c2nsc3ccccc23)c1
CCc1ccccc1NC(=O)N1CCC2(CC1)Oc1ccccc1C(=O)N2Cc1ccccc1F
O=C(NCC(c1ccc(Cl)cc1)N1CCOCC1)c1ccccc1F (configuration not stated)
COc1cc(CN(CC2CCCO2)C(=O)c2ccccc2F)cc(OC)c1OC (configuration not stated)
COc1ccccc1C(=O)NCCn1cc(SCc2ccccc2Cl)c2ccccc21
COc1ccc(-c2ccc(C3C4C=CCCC4(C)C(=O)N3Cc3ccccc3)c(F)c2)cc1OC (configuration not stated)
COc1ccccc1N1CCN(C[C@@H]2CN3C(=O)N(C)c4ccccc4C3=N2)CC1
CCCc1nn2c(=O)cc(COC(=O)c3ccc(NC(=O)COc4ccc(F)cc4)cc3)nc2s1
Cc1ccc2oc3c(c(=O)c2c1)C(c1ccc(O)cc1)N(Cc1ccc2c(c1)OCO2)C3=O (configuration not stated)
O=C(COc1ccc(Cl)cc1)Nc1ccc(-c2nc3cc(Cl)ccc3o2)c(O)c1
CCCCCCCCCCCC(=O)O
Cc1ccc(/C(=C/CN2CCCC2)c2ccccn2)cc1

Potency, active:
CCCCC/C=C\CC1OC1CCCCCCCC(=O)O (configuration not stated) 37.7 µM

— PubChem BioAssay AID504845 (National Center for Advancing Translational Sciences (NCATS), 2011)
